The values below come from PubChem BioAssay (EPA / NIEHS).

Calls of active or inactive are those of the source. How the source made its calls: active means hit-call score of the fitted dose curve at least 0.9, where 1 is the maximum; inactive means score below 0.9.

Assay [1] is described as follows: CEETOX_H295R_OHPROG: CeeTox H295R High-throughput Steroidogenesis Assay for OH-Progesterone (OHPROG) (AID 2283435).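 On AC50: human adrenal H295R cells primed 48 h with 10 µM forskolin; 17alpha-hydroxyprogesterone secreted into medium measured by HPLC-MS/MS.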 The settings on record: actives raise or lower the signal. The method in brief:
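Secreted 17alpha-hydroxyprogesterone is read by tandem MS from media of forskolin-primed H295R cells dosed with chemical for 48 h. Activity is fitted in both directions against DMSO baseline; cytotoxic concentrations are re-tested diluted.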

Assay [2] can be described thus: CEETOX_H295R_CORTISOL: CeeTox H295R High-throughput Steroidogenesis Assay for Cortisol (AID 2283438).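 Further: cortisol secreted into medium quantified by LC-MS/MS.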 The settings on record: actives raise or lower the signal. The method in brief:
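Human adrenocortical H295R cells (passage ≤10) received test chemicals for 48 h after forskolin priming. Secreted cortisol was measured by LC-MS/MS.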

Assay [3] is described as follows: CEETOX_H295R_DOC: CeeTox H295R High-throughput Steroidogenesis Assay for DOC (AID 2283439). The conditions noted are these: actives raise or lower the signal. The method in brief:
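Secreted DOC was quantified from H295R media by HPLC-MS/MS after 48 h chemical exposure following 48 h forskolin (10 uM) prestimulation. Values were fitted in both directions relative to DMSO, the negative control and baseline.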

A short description of assay [4]: CEETOX_H295R_ESTRADIOL: CeeTox H295R High-throughput Steroidogenesis Assay for Estradiol (AID 2283440).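 Further: estradiol secreted into medium quantified by LC-MS/MS after dansyl derivatisation.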 The settings on record: actives raise or lower the signal. The method in brief: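 H295R cells pre-stimulated 48 h with 10 uM forskolin, then exposed 48 h to chemical in 0.1% DMSO. Medium estradiol quantified by MTBE extraction, dansyl derivatisation and HPLC-MS/MS; bidirectional fit versus DMSO; MTT viability required >/=70%.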

Assay [5] can be described thus: CEETOX_H295R_ESTRONE: CeeTox H295R High-throughput Steroidogenesis Assay for Estrone (AID 2283441).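 Further: estrone secreted into medium measured by LC-MS/MS after dansyl derivatization.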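 On AC50: human adrenal H295R cells prestimulated with forskolin for two days.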 The conditions noted are these: actives raise or lower the signal. The method in brief:
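H295R cells; 48 h forskolin (10 uM) prestimulation; 48 h compound exposure, 0.1% DMSO final. Medium estrone: MTBE extraction, dansyl derivatization, HPLC-MS/MS. Bidirectional fit vs DMSO.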

Assay [6] in a line: CEETOX_H295R_PROG: CeeTox H295R High-throughput Steroidogenesis Assay for Progesterone (PROG) (AID 2283442).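 On AC50: human H295R adrenal cells primed with 10 µM forskolin before dosing.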 The conditions noted are these: actives raise or lower the signal. The procedure, abridged:
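H295R adrenal cells prestimulated 48 h with 10 uM forskolin, then exposed 48 h to test chemical in 0.1% DMSO. Progesterone in medium quantified by HPLC-MS/MS after MTBE extraction; viability checked by MTT in same wells.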

The nature of assay [7]: CEETOX_H295R_ANDR: CeeTox H295R High-throughput Steroidogenesis Assay for Androstenedione (ANDR) (AID 2283436). The settings on record: actives raise or lower the signal. The procedure, abridged: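 H295R human adrenal cells (passages ≤10) were exposed to test chemicals for 48 h; androstenedione in medium was MTBE-extracted and quantified by HPLC-MS/MS against a 7-point standard curve. Bidirectional fitting used DMSO as baseline.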

A short description of assay [8]: CEETOX_H295R_TESTO: CeeTox H295R High-throughput Steroidogenesis Assay for Testosterone (TESTO) (AID 2283457).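 On AC50: cells exposed to chemicals for 48 h before medium collection.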 The conditions noted are these: actives raise or lower the signal. The method in brief: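 H295R adrenal cells, passage ≤10, exposed to chemicals for 48 h. Testosterone in medium measured by MTBE extraction and HPLC-MS/MS against a 7-point standard curve. Bidirectional fit versus DMSO; MTT viability checked in the same wells.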

Read-out in assay [9]: Tumor necrosis factor receptor superfamily member 6 (Homo sapiens) (UniProt P25445)
Kind of assay: LTEA_HepaRG_FAS: Life Technologies and Expression Analysis (LTEA) Assay for Fas cell surface death receptor (FAS) using HepaRG (AID 2283447). The conditions noted are these: mRNA level, 48 h; actives raise or lower the signal. The method in brief:
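Differentiated human HepaRG cells, pre-cultured 48 h, were exposed in duplicate for 48 h to 8-point half-log concentrations (top 100 uM, 0.5% DMSO) in serum-free induction medium; FAS mRNA measured by qRT-PCR, normalized to ACTB/GAPDH/POLR2A, bidirectional fit versus DMSO.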

Read-out in assay [10]: Fatty acid synthase (Homo sapiens) (UniProt P49327)
Kind of assay: LTEA_HepaRG_FASN: Life Technologies and Expression Analysis (LTEA) Assay for Fatty Acid Synthase (FASN) using HepaRG (AID 2283448). The conditions noted are these: mRNA level, 48 h; actives raise or lower the signal. The procedure, abridged:
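Transcript-level assay: HepaRG liver cells are treated for 48 h across an eight-point range topping at 100 uM, and FASN mRNA, normalized to three housekeeping genes, is compared with DMSO controls in both directions.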

Read-out in assay [11]: Cyclin Dependent Kinase Inhibitor 1A (CDKN1A), CDKN1A (gene 1026)
Description: LTEA_HepaRG_CDKN1A: Life Technologies and Expression Analysis (LTEA) Assay for Cyclin Dependent Kinase Inhibitor 1A (CDKN1A) using HepaRG (AID 2283450). The settings on record: mRNA level, 48 h; actives raise or lower the signal. The method in brief: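 Differentiated HepaRG cells in serum-free induction medium, exposed 48 h in duplicate to eight half-log concentrations up to 100 uM in 0.5% DMSO. mRNA measured by TaqMan qRT-PCR, normalized to ACTB, GAPDH, POLR2A; bidirectional fit versus DMSO.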

Read-out in assay [12]: Cyclin D1 (CCND1), CCND1 (gene 595)
Kind of assay: LTEA_HepaRG_CCND1: Life Technologies and Expression Analysis (LTEA) Assay for Cyclin D1 (CCND1) using HepaRG (AID 2283451). The conditions noted are these: mRNA level, 48 h; actives raise or lower the signal. The method in brief: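 Differentiated HepaRG cells exposed 48 h in serum-free induction medium to eight half-log concentrations from 100 uM top, 0.5% DMSO, duplicates. CCND1 mRNA measured by Fluidigm TaqMan qRT-PCR, normalised to ACTB, GAPDH, POLR2A; bidirectional fit.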

Read-out in assay [13]: catalase (CAT), CAT (gene 847)
Kind of assay: LTEA_HepaRG_CAT: Life Technologies and Expression Analysis (LTEA) Assay for catalase (CAT) using HepaRG (AID 2283452). The settings on record: mRNA level, 48 h; actives raise or lower the signal. The method in brief:
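Differentiated HepaRG cells in serum-free induction medium were dosed 48 h in duplicate, eight half-log concentrations from 100 uM in 0.5% DMSO. Transcript measured by TaqMan qRT-PCR, normalised to ACTB/GAPDH/POLR2A, fitted bidirectionally against DMSO.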

Read-out in assay [14]: flavin-containing dimethylaniline monooxygenases 3 (FMO3), FMO3 (gene 2328)
Kind of assay: LTEA_HepaRG_FMO3: Life Technologies and Expression Analysis (LTEA) Assay for flavin-containing dimethylaniline monooxygenases 3 (FMO3) using HepaRG (AID 2283453). The settings on record: mRNA level, 48 h; actives raise or lower the signal. The procedure, abridged:
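HepaRG, 48 h exposure, 8-pt half-log series from 100 uM, 0.5% DMSO vehicle, duplicates; FMO3 transcript by Fluidigm TaqMan qRT-PCR, housekeeping-normalized; gain/loss fit vs DMSO.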

Read-out in assay [15]: Forkhead box O1 (FOXO1), FOXO1 (gene 2308)
Kind of assay: LTEA_HepaRG_FOXO1: Life Technologies and Expression Analysis (LTEA) Assay for Forkhead box O1 (FOXO1) using HepaRG (AID 2283456). The conditions noted are these: mRNA level, 48 h; actives raise or lower the signal. The procedure, abridged:
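Differentiated human HepaRG cells in serum-free induction medium were exposed in duplicate for 48 h to eight half-log concentrations (top 100 uM, 0.5% DMSO). FOXO1 mRNA was measured by TaqMan qRT-PCR, normalised to ACTB, GAPDH and POLR2A, and fitted bidirectionally against DMSO.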

Read-out in assay [16]: growth arrest and DNA damage 45 (GADD45A), GADD45A (gene 1647)
Description: LTEA_HepaRG_GADD45A: Life Technologies and Expression Analysis (LTEA) Assay for growth arrest and DNA damage 45 (GADD45A) using HepaRG (AID 2283458). The conditions noted are these: mRNA level, 48 h; actives raise or lower the signal. The procedure, abridged:
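Human HepaRG liver cells are treated in duplicate for 48 h with chemicals in 0.5% DMSO, highest concentration 100 uM. Expression is read by qRT-PCR and analyzed in both directions against vehicle.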

Read-out in assay [17]: Forkhead box O3 (FOXO3), FOXO3 (gene 2309)
Description: LTEA_HepaRG_FOXO3: Life Technologies and Expression Analysis (LTEA) Assay for Forkhead box O3 (FOXO3) using HepaRG (AID 2283459). The settings on record: mRNA level, 48 h; actives raise or lower the signal. The procedure, abridged:
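Differentiated human HepaRG cells in serum-free induction medium were exposed in duplicate for 48 h to eight half-log concentrations up to 100 uM in 0.5% DMSO. FOXO3 mRNA was quantified by qRT-PCR, normalized to ACTB, GAPDH and POLR2A, with bidirectional fitting versus DMSO.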

Read-out in assay [18]: Cyclin D2 (CCND2), CCND2 (gene 894)
Description: LTEA_HepaRG_CCND2: Life Technologies and Expression Analysis (LTEA) Assay for Cyclin D2 (CCND2) using HepaRG (AID 2283449).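 Further: CCND2 transcript measured by TaqMan qRT-PCR and normalised to three housekeeping genes.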 The conditions noted are these: mRNA level, 48 h; actives raise or lower the signal. The procedure, abridged: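 Differentiated human HepaRG cells were exposed for 48 h in serum-free induction medium to eight half-log concentrations topping at 100 uM (0.5% DMSO vehicle). CCND2 mRNA was quantified by TaqMan qRT-PCR, normalised to ACTB, GAPDH and POLR2A, and fitted bidirectionally against DMSO.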

Read-out in assay [19]: Cytochrome P450 (CYP1A1), CYP1A1 (gene 1543)
Description: LTEA_HepaRG_CYP1A1: Life Technologies and Expression Analysis (LTEA) Assay for Cytochrome P450 (CYP1A1) using HepaRG (AID 2283454). The conditions noted are these: mRNA level, 48 h; actives raise or lower the signal. The method in brief: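 Differentiated human HepaRG cells, after 48 h plating, exposed in duplicate for 48 h in serum-free induction medium to 8 half-log concentrations up to 100 uM in 0.5% DMSO. CYP1A1 mRNA by qRT-PCR, normalized to ACTB/GAPDH/POLR2A; bidirectional fit versus DMSO.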

Sequence of Fatty acid synthase (Homo sapiens) (P49327 whole entry, looked up): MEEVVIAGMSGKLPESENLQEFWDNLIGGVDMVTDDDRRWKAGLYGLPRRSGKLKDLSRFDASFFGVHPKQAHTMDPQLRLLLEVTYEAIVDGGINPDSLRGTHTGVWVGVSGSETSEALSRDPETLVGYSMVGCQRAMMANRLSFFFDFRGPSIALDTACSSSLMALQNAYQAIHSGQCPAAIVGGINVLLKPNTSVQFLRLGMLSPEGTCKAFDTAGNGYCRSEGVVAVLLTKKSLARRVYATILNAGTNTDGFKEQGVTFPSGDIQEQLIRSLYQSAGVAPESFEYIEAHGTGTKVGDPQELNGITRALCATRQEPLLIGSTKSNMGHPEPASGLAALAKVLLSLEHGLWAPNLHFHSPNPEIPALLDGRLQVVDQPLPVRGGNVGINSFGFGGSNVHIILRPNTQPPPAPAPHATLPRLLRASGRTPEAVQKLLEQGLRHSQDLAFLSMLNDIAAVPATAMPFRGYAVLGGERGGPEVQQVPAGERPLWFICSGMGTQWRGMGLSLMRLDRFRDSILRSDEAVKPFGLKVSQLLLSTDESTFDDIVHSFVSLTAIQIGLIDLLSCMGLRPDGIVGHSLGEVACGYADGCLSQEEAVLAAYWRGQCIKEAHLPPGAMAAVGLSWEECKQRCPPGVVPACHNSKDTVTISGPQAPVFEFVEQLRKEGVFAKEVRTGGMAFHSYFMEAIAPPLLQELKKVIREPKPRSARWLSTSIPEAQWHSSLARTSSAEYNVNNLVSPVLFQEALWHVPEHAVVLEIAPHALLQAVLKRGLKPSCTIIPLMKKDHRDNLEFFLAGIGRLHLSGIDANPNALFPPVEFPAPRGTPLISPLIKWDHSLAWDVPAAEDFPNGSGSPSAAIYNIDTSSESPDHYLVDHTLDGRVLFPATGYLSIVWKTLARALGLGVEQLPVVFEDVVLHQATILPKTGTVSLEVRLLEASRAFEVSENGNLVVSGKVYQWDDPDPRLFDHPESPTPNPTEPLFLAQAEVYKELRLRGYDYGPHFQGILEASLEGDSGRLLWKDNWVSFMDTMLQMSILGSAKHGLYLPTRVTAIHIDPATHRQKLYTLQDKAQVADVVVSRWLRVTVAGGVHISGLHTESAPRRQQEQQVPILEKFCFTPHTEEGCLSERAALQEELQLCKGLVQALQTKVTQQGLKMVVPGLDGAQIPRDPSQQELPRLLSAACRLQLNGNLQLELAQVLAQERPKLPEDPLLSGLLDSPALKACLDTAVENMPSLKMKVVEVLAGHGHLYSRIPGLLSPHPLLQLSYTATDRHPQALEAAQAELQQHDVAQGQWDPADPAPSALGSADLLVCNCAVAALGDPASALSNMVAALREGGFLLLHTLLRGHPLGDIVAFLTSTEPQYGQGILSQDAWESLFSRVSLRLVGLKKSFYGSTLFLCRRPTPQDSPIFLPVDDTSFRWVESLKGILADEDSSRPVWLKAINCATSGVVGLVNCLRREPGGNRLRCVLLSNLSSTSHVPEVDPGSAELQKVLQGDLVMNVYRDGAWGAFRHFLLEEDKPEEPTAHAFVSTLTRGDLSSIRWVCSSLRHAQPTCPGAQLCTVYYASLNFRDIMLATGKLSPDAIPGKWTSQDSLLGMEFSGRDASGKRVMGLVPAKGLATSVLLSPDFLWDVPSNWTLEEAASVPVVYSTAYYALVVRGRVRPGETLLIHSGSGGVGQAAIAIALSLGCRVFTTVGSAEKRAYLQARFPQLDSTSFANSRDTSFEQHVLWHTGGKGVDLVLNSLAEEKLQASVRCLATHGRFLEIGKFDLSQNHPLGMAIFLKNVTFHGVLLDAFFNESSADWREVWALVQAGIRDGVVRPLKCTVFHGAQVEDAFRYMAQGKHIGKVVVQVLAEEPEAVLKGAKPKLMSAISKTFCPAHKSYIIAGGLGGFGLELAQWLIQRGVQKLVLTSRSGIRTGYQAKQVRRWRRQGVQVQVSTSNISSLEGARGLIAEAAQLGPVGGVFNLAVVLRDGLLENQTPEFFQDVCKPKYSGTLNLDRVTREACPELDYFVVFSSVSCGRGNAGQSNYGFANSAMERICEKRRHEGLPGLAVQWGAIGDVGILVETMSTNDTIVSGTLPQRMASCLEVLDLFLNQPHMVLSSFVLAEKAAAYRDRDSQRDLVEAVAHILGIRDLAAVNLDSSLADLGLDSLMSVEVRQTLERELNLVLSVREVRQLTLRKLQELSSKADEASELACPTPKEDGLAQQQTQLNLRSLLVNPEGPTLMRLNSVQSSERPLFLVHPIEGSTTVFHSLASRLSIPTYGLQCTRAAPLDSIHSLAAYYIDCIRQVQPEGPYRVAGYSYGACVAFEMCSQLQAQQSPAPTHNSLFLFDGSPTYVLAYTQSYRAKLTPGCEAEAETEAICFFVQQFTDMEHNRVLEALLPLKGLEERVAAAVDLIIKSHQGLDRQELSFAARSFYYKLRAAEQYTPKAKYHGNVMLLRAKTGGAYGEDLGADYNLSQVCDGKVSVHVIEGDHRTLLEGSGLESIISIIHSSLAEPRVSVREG

In the case of `CCCCc1ccc(O)cc1`, the molecule was called inactive in [1], in assay [3], in assay [4] and in [6]. For the same molecule, the figures for the AC50 in assay [2] and in assay [5] were 28.4 µM (active) and 32.2 µM (active), respectively.
Take `CCOP(=S)(OCC)SCn1nnc2ccccc2c1=O`: the AC50 is 10 µM (active) in assay [1] and 8.4 µM (active) in [6]. Besides, the molecule was called inactive in assay [2], in [3], in assay [4] and in assay [5].
Regarding `CC(=O)c1ccc(-c2ccccc2)cc1`, the AC50 was 25.8 µM (active) in [1], 50 µM (active) in [7], 36.5 µM (active) in assay [3] and 19.1 µM (active) in assay [8]. For the same molecule, the call in assay [2] and in assay [6] was inactive.
Take `COP(N)(=S)OC`: the molecule was classed as inactive in [1], in assay [7], in assay [2], in [3], in [6] and in assay [8].
As for `ClC(Cl)=C(c1ccc(Cl)cc1)c1ccccc1Cl`, the result in [1], in [7], in assay [2], in assay [3], in [4] and in assay [5] was inactive. For the same molecule, the molecule was classed as inactive in assay [6] and in assay [8].
Turning to `Nc1ccc2ccccc2c1`, the results for the AC50 in [1], in assay [6] and in assay [10] were 13.9 µM (active), 13.8 µM (active) and 10.6 µM (active), respectively. The call in assay [4], in assay [5], in [9], in [11], in assay [12] and in [13] was inactive. For the same molecule, the molecule was classed as inactive in assay [14], in [15], in assay [16] and in assay [17].
Take `CCOC(=O)c1ccccc1C(=O)OCC`: the result in assay [9], in assay [10], in assay [18], in [11], in assay [12] and in assay [13] was inactive. For the same molecule, the molecule was called inactive in [14], in assay [15], in assay [16] and in [17]. Further, in assay [19], the half-maximal activity concentration (AC50) was 74 µM (active).
Consider `Nc1ccc([N+](=O)[O-])cc1Cl`, for which the molecule was called inactive in assay [1], in assay [7], in assay [2], in assay [3], in assay [6] and in [8].
For `N#Cc1c(-c2ccc(Cl)cc2)[nH]c(C(F)(F)F)c1Br`, the AC50 in [1] was 0.282 µM (active); in [2], 0.645 µM (active); in assay [3], 0.253 µM (active). The molecule was classed as inactive in assay [7], in assay [4], in [5], in [6] and in [8].
Consider `CCNc1nc(Cl)nc(NC(C)(C)C)n1`, for which the molecule was classed as inactive in assay [1], in assay [7], in assay [2], in assay [3], in assay [4] and in assay [6]. Also, the molecule was called inactive in assay [9], in assay [10], in [18], in assay [11], in assay [12] and in [13]. In addition, the call in assay [14], in [15], in [8], in assay [16] and in assay [17] was inactive. Further, in [5], the AC50 is 1.51 µM (active).
Consider `Cc1cccc(N)c1`, for which the outcome in [1], in assay [6], in assay [10], in assay [18], in assay [11] and in assay [12] was inactive. In addition, the call in assay [13], in assay [14], in assay [15], in assay [16] and in assay [17] was inactive.
Consider `CCOP(=S)(NC(C)C)Oc1ccccc1C(=O)OC(C)C` (stereo not given), for which the AC50 in assay [1] is 4.65 µM (active); in assay [6], 6.65 µM (active). Further, the molecule was called inactive in assay [2], in assay [3], in [4] and in assay [5].
